In the supplement of paper PMC10849652:
Of roughly 7,900 targets only a part is listed; those with a hit were picked by preference. About 0.6% of all pairs of compound and target were hits.

Columns and labels:
Assay in all cases: log2 fold change, soluble protein after heating vs DMSO (PISA); higher = thermal stabilisation; K562 cells, 10 uM, 30 min; active = over 0.2 and 3.5 SD of the protein, either way, in both replicates (recomputed)
[1] = compound: CC[C@@H]1C(=O)N(C)c2cnc(Nc3ccc(C(=O)NC4CCN(C)CC4)cc3OC)nc2N1C1CCCC1
Outline: (§1)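 Thermal stability values are relative to control samples and come from duplicates. They are expressed as log2 fold changes. For measurement, K562 cells (2×10^6 cells/mL) received 10 μM compound for 30 min, and aliquots were heated for 3 min over 48°C-58°C, pooled, and extracted at 4°C in PBS with 0.5% NP-40. Soluble protein, the supernatant after 21,000xg for 90 min, was quantified by TMTpro 16plex LC-MS/MS with equalised channel sums.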

volasertib = compound: CC[C@@H]1C(=O)N(C)c2cnc(Nc3ccc(C(=O)N[C@H]4CC[C@H](N5CCN(CC6CC6)CC5)CC4)cc3OC)nc2N1C(C)C [volasertib]
Outline: as §1

[2] = compound: CC[C@H](C)N1C=C(C2=C(C=C(C=C21)C3=CN=C(C=C3)N4CCNCC4)C(=O)NCC5=C(C=C(NC5=O)C)C)C
Outline: as §1

epoxomicin = compound: CC[C@H](C)[C@@H](C(=O)N[C@@H]([C@@H](C)O)C(=O)N[C@@H](CC(C)C)C(=O)[C@]1(CO1)C)NC(=O)[C@H]([C@@H](C)CC)N(C)C(=O)C [epoxomicin]
Outline: as §1

[3] = compound: CCn1c(C(=O)N(C2CC2)C2CC2)cc2c3c(ncn3C)c(Nc3cc(C)n(C)n3)nc21
Outline: as §1

[4] = compound: CN(C)CC(=O)Nc1ccc2[nH]c(=O)c3ccccc3c2c1
Outline: as §1

rosiglitazone = compound: CN(CCOC1=CC=C(C=C1)C[C@H]2C(=O)NC(=O)S2)C3=CC=CC=N3 (racemic) [rosiglitazone]
Outline: as §1

[5] = compound: CN1C2=C(C3=C1C(=O)N(N=C3)CC4=CC(=CC=C4)N)SC(=C2)S(=O)C
Outline: as §1

saracatinib = compound: CN1CCN(CCOc2cc(OC3CCOCC3)c3c(Nc4c(Cl)ccc5c4OCO5)ncnc3c2)CC1 [saracatinib]
Outline: as §1

sotrastaurin = compound: CN1CCN(c2nc(C3=C(c4c[nH]c5ccccc45)C(=O)NC3=O)c3ccccc3n2)CC1 [sotrastaurin]
Outline: as §1

alvocidib = compound: CN1CC[C@H](c2c(O)cc(O)c3c(=O)cc(-c4ccccc4Cl)oc23)[C@H](O)C1 [alvocidib]
Outline: as §1

Tubastatin A = compound: CN1CCc2c(c3ccccc3n2Cc2ccc(C(=O)NO)cc2)C1 [Tubastatin A]
Outline: as §1

[6] = compound: CNC(=O)C1=CC=CC=C1NC2=NC(=NC=C2Cl)NC3=C(C=C(C=C3)N4CCOCC4)OC
Outline: as §1

defactinib = compound: CNC(=O)c1ccc(Nc2ncc(C(F)(F)F)c(NCc3nccnc3N(C)S(C)(=O)=O)n2)cc1 [defactinib]
Outline: as §1

rucaparib = compound: CNCc1ccc(-c2[nH]c3cc(F)cc4c3c2CCNC4=O)cc1 [rucaparib]
Outline: as §1

[7] = compound: CNc1nc(-c2ccc3c(N)n[nH]c3c2)cc(N2C[C@@H](C(=O)NC3CCCCC3)CC[C@H]2C)n1
Outline: as §1

encorafenib = compound: COC(=O)N[C@@H](C)CNc1nccc(-c2cn(C(C)C)nc2-c2cc(Cl)cc(NS(C)(=O)=O)c2F)n1 [encorafenib]
Outline: as §1

[8] = compound: COC(=O)[C@H](CCSC)NC(=O)C1=C(C=C(C=C1)NC[C@H](CS)N)C2=CC=CC=C2
Outline: as §1

[9] = compound: CCn1cc(-c2ccnc3[nH]c(-c4cccc(CN(C)C)c4)cc23)c(-c2ccc(NC(=O)N(C)C)cc2)n1
Outline: as §1

[10] = compound: CN1CCC(CNc2ccc3ncc(-c4cccc(OC(F)(F)F)c4)n3n2)CC1
Outline: as §1

Measured: log2 fold change

NAA11 (UniProt Q9BSU3)
inactive: [1] -0.013 | volasertib -0.041 | [2] 0.044 | epoxomicin 0.063 | [3] 0.015 | [4] -0.114 | rosiglitazone -0.053 | [5] 0.001 | saracatinib 0.033 | sotrastaurin -0.247 | alvocidib -0.038 | Tubastatin A 0.035 | [6] -0.078 | defactinib -0.132 | rucaparib 0.135 | [7] -0.133 | encorafenib 0.022 | [8] 0.034

MYLK (UniProt Q15746)
Sequence of UniProt Q15746 (Q15746 whole entry, looked up): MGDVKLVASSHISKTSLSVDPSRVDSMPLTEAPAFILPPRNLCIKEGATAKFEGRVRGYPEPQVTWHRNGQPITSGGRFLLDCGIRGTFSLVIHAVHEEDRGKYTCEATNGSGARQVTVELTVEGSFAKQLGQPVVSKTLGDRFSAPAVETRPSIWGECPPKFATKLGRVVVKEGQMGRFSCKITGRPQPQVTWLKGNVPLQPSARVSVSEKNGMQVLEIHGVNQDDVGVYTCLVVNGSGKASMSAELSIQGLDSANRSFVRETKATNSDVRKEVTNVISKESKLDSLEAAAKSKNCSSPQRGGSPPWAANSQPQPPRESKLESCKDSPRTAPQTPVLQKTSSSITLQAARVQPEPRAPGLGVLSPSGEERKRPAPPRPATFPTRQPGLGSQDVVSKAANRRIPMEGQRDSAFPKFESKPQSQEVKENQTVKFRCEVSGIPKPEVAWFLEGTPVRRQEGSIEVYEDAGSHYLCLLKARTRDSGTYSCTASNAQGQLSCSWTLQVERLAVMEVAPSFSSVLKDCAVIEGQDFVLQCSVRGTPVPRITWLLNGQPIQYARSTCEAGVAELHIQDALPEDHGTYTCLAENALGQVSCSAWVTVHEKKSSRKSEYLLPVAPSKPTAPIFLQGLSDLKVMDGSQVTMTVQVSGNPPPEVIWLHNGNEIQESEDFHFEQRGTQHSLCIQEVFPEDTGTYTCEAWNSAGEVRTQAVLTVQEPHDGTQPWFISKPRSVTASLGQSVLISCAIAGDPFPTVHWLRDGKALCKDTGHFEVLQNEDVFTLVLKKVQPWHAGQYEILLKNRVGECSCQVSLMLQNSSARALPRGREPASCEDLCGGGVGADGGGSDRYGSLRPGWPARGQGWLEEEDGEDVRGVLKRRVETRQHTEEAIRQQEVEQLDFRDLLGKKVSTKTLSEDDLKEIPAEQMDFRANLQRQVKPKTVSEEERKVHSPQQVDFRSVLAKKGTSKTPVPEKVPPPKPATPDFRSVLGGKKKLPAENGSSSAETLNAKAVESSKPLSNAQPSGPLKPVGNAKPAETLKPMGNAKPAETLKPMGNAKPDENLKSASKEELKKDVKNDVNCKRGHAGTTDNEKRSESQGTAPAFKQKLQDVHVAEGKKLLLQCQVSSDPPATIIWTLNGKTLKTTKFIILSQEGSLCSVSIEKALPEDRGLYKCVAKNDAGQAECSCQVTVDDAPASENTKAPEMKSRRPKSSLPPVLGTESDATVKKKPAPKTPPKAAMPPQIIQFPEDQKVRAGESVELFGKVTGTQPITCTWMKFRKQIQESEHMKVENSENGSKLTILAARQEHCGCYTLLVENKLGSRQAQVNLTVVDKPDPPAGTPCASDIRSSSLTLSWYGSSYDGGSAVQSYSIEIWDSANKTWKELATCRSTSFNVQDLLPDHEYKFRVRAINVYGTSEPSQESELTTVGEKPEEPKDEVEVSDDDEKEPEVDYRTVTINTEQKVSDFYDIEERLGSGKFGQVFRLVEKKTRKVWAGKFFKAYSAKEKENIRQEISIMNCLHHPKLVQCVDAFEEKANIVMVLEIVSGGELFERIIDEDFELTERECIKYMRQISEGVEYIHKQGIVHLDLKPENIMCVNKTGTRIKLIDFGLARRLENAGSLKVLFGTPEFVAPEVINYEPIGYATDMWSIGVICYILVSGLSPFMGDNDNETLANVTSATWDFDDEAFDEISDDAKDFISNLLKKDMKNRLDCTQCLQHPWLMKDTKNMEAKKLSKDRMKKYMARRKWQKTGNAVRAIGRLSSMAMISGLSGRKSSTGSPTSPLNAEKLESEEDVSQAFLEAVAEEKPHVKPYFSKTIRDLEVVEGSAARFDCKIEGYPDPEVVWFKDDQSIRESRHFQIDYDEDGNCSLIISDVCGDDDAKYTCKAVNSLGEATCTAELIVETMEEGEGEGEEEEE
inactive: [1] -0.015 | volasertib -0.148 | [2] -0.172 | [3] -0.047 | [9] 0.042 | [4] 0.184 | rosiglitazone 0.202 | [5] -0.126 | [10] -0.005 | saracatinib 0.177 | sotrastaurin -0.036 | alvocidib -0.091 | Tubastatin A 0.036 | [6] 0.716 | defactinib -0.034 | rucaparib -0.083 | [7] -0.079 | encorafenib 0.337 | [8] -0.216

MTHFD1, A0A384N5Y3
Sequence of MTHFD1, A0A384N5Y3 (A0A384N5Y3 whole entry, looked up): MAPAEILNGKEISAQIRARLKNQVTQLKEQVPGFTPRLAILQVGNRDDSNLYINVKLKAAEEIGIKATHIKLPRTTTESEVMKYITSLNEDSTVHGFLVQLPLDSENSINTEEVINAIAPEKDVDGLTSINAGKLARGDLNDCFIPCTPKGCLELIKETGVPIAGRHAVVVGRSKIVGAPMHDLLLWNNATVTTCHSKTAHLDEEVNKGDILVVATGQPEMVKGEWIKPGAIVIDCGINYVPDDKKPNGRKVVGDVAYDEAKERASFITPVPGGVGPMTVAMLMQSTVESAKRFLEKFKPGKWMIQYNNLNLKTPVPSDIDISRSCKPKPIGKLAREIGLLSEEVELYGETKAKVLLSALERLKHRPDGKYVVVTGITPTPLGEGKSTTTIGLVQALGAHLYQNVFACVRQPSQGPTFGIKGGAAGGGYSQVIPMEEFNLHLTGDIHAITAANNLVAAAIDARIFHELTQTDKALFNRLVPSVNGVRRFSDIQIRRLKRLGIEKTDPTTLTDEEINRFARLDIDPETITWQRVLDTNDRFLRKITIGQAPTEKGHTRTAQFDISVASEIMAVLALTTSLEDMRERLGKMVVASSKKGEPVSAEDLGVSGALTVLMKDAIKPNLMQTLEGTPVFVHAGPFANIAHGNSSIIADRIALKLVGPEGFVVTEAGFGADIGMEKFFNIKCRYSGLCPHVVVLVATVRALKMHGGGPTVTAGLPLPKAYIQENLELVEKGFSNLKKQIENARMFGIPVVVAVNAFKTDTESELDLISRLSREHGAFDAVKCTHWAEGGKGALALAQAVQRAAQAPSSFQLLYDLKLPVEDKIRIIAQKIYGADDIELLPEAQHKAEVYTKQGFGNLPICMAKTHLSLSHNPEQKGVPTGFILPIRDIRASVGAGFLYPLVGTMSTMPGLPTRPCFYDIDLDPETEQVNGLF
inactive: [1] -0.152 | volasertib -0.011 | [2] 0.065 | epoxomicin 0.002 | [9] -0.113 | [4] 0.045 | rosiglitazone 0.023 | [5] -0.084 | [10] -0.081 | saracatinib -0.047 | sotrastaurin 0.025 | alvocidib -0.129 | Tubastatin A 0.032 | defactinib -0.173 | rucaparib -0.039 | [7] -0.004 | encorafenib -0.003 | [8] -0.036

NA (UniProt B2RBV5)
Sequence of UniProt B2RBV5 (B2RBV5 whole entry, looked up): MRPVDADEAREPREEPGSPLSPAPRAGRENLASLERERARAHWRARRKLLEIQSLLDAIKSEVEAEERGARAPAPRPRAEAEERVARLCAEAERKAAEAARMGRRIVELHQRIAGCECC
active: epoxomicin 0.593
inactive: [1] 0.135 | volasertib 0.163 | [2] 0.049 | [9] 0.128 | rosiglitazone -0.009 | [10] -0.08 | sotrastaurin -0.057 | rucaparib -0.16 | encorafenib -0.09

NKAP (UniProt Q8N5F7)
Sequence of UniProt Q8N5F7 (Q8N5F7 whole entry, looked up): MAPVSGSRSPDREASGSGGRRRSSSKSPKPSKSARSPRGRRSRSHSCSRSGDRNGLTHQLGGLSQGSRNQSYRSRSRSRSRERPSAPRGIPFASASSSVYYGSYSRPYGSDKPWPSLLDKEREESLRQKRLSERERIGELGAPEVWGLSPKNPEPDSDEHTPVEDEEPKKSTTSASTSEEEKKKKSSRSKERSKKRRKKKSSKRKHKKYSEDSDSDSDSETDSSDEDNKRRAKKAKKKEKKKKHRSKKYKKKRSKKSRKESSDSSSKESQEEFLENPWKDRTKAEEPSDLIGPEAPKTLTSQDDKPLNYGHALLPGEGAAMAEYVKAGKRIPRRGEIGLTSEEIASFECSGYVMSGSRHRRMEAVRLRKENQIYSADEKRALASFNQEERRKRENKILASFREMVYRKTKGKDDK
inactive: [1] 0.026 | volasertib -0.3 | [2] 0.082 | epoxomicin -0.109 | [3] -0.028 | [9] 0.092 | [4] 0.052 | rosiglitazone 0.024 | [5] -0.025 | [10] -0.164 | saracatinib 0.067 | alvocidib -0.142 | Tubastatin A 0.093 | [6] -0.296 | defactinib 0.092 | rucaparib 0.055 | [7] 0.085 | encorafenib 0.149 | [8] 0.039

NCAPG (UniProt Q9BPX3)
inactive: [1] -0.105 | [2] 0.059 | epoxomicin 0.023 | [3] -0.002 | [9] 0.003 | [4] 0.04 | rosiglitazone 0.066 | [5] 0.004 | [10] 0.092 | saracatinib -0.077 | sotrastaurin -0.122 | alvocidib -0.053 | Tubastatin A 0.026 | [6] 0.106 | defactinib -0.067 | rucaparib 0.078 | [7] -0.004 | encorafenib 0.093 | [8] -0.039
active: volasertib -0.506

NUDT6 (UniProt P53370)
inactive: [1] 0.177 | volasertib 0.041 | [2] -0.289 | epoxomicin 0.031 | [3] 0.016 | [4] -0.055 | [5] -0.132 | saracatinib 0.063 | alvocidib 0.165 | Tubastatin A 0.098 | [6] 0.014 | defactinib 0.066 | rucaparib -0.38 | [7] -0.023 | encorafenib -0.024 | [8] -0.087

NIPSNAP3B (UniProt Q9BS92)
Sequence of UniProt Q9BS92 (Q9BS92 whole entry, looked up): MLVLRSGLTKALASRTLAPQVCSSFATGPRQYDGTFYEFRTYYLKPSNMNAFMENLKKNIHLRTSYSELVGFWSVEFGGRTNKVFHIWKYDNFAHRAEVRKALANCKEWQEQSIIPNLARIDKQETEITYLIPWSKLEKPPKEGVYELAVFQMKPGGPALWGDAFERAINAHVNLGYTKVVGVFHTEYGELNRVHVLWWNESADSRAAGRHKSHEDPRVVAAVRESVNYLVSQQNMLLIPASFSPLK
inactive: [1] -0.238 | volasertib -0.028 | [2] 0.039 | [3] -0.039 | [9] -0.019 | [4] -0.088 | rosiglitazone -0.069 | [5] -0.176 | [10] 0.073 | saracatinib 0.122 | sotrastaurin 0.066 | alvocidib -0.029 | Tubastatin A 0.01 | [6] 0.112 | defactinib -0.026 | [7] -0.088 | encorafenib -0.289 | [8] 0.008
active: rucaparib 0.31

ORC5 (UniProt O43913)
Sequence of UniProt O43913 (O43913 whole entry, looked up): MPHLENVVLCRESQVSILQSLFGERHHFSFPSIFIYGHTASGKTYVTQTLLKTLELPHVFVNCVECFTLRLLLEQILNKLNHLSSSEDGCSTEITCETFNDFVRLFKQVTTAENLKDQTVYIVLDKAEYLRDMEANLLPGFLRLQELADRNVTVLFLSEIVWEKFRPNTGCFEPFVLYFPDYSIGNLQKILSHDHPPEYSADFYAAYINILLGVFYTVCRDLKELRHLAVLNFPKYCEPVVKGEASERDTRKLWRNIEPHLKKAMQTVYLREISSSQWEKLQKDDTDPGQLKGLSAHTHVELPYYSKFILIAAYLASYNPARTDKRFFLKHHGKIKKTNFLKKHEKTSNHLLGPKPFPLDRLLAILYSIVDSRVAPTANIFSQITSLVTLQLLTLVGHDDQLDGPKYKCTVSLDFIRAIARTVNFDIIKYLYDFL
inactive: [1] -0.196 | volasertib -0.42 | [2] 0.074 | [3] -0.071 | [9] -0.103 | [4] 0.105 | rosiglitazone 0.084 | [5] -0.029 | [10] -0.203 | saracatinib -0.081 | sotrastaurin 0.149 | alvocidib -0.195 | Tubastatin A 0.093 | [6] -0.097 | defactinib -0.182 | rucaparib 0.094 | [7] -0.009 | encorafenib 0.033 | [8] -0.05

MRFAP1 (UniProt Q9Y605)
inactive: [1] -0.107 | volasertib -0.386 | [2] 0 | [3] 0.029 | [9] 0.022 | [4] 0.242 | rosiglitazone 0.048 | [5] -0.08 | [10] -0.032 | saracatinib -0.118 | sotrastaurin 0.102 | alvocidib -0.097 | Tubastatin A 0.329 | [6] -0.003 | defactinib -0.051 | rucaparib -0.099 | [7] -0.002 | encorafenib 0.141 | [8] -0.027

MRPS16 (UniProt Q9Y3D3)
inactive: [1] 0.012 | volasertib -0.088 | [2] 0.018 | epoxomicin 0.041 | [3] 0.047 | [9] -0.116 | [4] 0.046 | rosiglitazone -0.071 | [10] 0.052 | sotrastaurin -0.039 | alvocidib -0.098 | Tubastatin A 0.008 | [6] -0.115 | defactinib 0.043 | rucaparib 0.084 | encorafenib 0.138 | [8] 0

MT-ND1 (UniProt P03886)
Sequence of UniProt P03886 (P03886 whole entry, looked up): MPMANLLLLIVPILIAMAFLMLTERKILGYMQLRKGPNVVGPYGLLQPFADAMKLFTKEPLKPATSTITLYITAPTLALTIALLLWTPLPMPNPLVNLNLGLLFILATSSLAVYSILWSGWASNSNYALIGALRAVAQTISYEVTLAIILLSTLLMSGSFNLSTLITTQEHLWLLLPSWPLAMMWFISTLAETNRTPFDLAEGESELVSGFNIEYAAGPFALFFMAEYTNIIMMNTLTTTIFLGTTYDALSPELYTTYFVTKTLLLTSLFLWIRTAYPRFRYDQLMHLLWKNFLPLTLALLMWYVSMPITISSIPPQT
inactive: [1] -0.157 | volasertib 0.147 | [2] 0.035 | epoxomicin 0.063 | [3] 0.094 | [4] 0.253 | rosiglitazone -0.071 | [5] -0.115 | saracatinib 0.1 | sotrastaurin -0.005 | alvocidib -0.071 | Tubastatin A 0.123 | [6] -0.025 | defactinib -0.068 | rucaparib -0.041 | [7] -0.11 | encorafenib 0.017 | [8] -0.058

MRPS35 (UniProt P82673)
inactive: [1] 0.064 | volasertib 0.014 | [2] 0.029 | epoxomicin 0.048 | [3] -0.054 | [9] -0.076 | [4] 0.027 | rosiglitazone -0.08 | [5] -0.013 | [10] -0.007 | saracatinib -0.18 | sotrastaurin -0.033 | alvocidib 0.01 | Tubastatin A 0.078 | [6] -0.022 | defactinib 0.043 | rucaparib 0.071 | [7] 0.062 | encorafenib 0.039 | [8] 0.007

MLST8 (UniProt Q9BVC4)
inactive: [1] -0.22 | [2] 0.05 | epoxomicin -0.02 | [3] -0.099 | [4] 0.109 | rosiglitazone -0.029 | [5] -0.016 | saracatinib -0.124 | sotrastaurin -0.003 | alvocidib -0.034 | Tubastatin A 0.124 | [6] -0.116 | defactinib -0.092 | rucaparib 0.099 | [7] 0.014 | encorafenib 0.101 | [8] -0.106
active: volasertib -0.353

MSL1 (UniProt Q68DK7)
Sequence of UniProt Q68DK7 (Q68DK7 whole entry, looked up): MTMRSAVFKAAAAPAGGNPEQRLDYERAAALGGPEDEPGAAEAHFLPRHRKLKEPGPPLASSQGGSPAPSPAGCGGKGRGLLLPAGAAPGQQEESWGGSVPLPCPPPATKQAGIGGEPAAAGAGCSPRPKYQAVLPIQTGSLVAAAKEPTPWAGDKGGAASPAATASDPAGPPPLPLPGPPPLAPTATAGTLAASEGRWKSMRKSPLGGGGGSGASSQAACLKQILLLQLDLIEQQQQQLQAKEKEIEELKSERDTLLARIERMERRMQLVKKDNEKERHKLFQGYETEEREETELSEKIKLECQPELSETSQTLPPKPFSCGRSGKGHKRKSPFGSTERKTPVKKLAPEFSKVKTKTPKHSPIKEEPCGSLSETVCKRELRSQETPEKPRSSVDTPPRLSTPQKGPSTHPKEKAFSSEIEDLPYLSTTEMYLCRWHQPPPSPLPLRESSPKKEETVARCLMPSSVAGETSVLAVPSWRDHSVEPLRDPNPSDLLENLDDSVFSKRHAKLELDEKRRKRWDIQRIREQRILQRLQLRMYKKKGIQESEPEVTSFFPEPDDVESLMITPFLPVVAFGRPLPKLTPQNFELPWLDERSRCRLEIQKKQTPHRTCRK
inactive: [1] 0.077 | volasertib 0.002 | [2] -0.19 | epoxomicin 0.007 | [3] -0.161 | [9] -0.26 | [4] -0.087 | rosiglitazone 0.028 | [5] 0.098 | [10] -0.161 | saracatinib -0.026 | sotrastaurin 0.052 | [6] -0.253 | defactinib -0.069 | rucaparib -0.042 | [7] 0.04 | encorafenib -0.088 | [8] -0.017

MIS12 (UniProt Q9H081)
inactive: [1] -0.072 | [2] 0.012 | epoxomicin 0.026 | [3] -0.034 | [9] -0.007 | [4] 0.055 | rosiglitazone 0.04 | [5] -0.107 | [10] -0.039 | saracatinib 0.04 | sotrastaurin -0.014 | alvocidib -0.145 | Tubastatin A 0.031 | [6] 0.002 | defactinib -0.143 | rucaparib 0.021 | [7] -0.006 | encorafenib 0.021 | [8] -0.052
active: volasertib -0.36

NAT14 (UniProt Q8WUY8)
inactive: [1] -0.192 | volasertib -0.261 | [2] 0.063 | epoxomicin -0.024 | [3] 0.064 | [4] 0.077 | rosiglitazone 0.095 | [5] -0.107 | saracatinib -0.054 | sotrastaurin 0.068 | alvocidib -0.134 | Tubastatin A -0.02 | [6] 0 | defactinib -0.235 | rucaparib -0.002 | [7] -0.005 | encorafenib 0.002 | [8] 0.163

MON1A (UniProt Q86VX9)
inactive: [1] -0.11 | volasertib -0.012 | [2] -0.141 | epoxomicin -0.101 | [3] 0.004 | [9] 0.003 | rosiglitazone 0.134 | [5] 0.032 | [10] -0.041 | saracatinib 0.013 | sotrastaurin 0.058 | Tubastatin A 0.047 | [6] -0.103 | rucaparib -0.023 | [7] 0.029 | encorafenib 0.253
